From PubChem BioAssay (NCI)
The panel holds about 83,000 compounds, 20% with a hit somewhere; the sample as a whole holds those more often.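 Cells were grown in 96-well plates and exposed to the test compound at a single concentration for 48 hours; results are reported as percent growth, with values below 10 considered active.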 Calls of active or inactive are those of the source.

The compounds below were run on MALME-3M melanoma (assay: NCI-60 one-dose screen, 48 h (100 = growth as untreated, 0 = no growth, -100 = all killed)). Details: 10 µM unless noted.

Structure (SMILES)	growth
CN(C(=O)CN1C(=O)/C(=C/c2ccco2)SC1=S)C1CCS(=O)(=O)C1 (centres undefined)	97.1% (inactive)
O=C(c1ccc(Cl)cc1)C1[C@H](c2ccccc2Cl)[C@@H](c2ccccc2)NC12C(=O)Nc1ccccc12 (some centres undefined)	-34.8% (active)
Cc1ccc(Nc2nnc(-c3c[nH]c4ccccc34)o2)c(C)c1	39.1% (inactive)
Cc1ccccc1NC(=O)c1cccc(NC(=O)CCl)c1	79.6% (inactive)
Clc1ccc(CNc2nc(SCCN3CCOCC3)nc3c2cnn3CC(Cl)c2ccc(Br)cc2)cc1 (centres undefined)	1.86% (active)
CCc1ccc(SC2c3cc(OC)ccc3Oc3nc(N)c(C#N)c(N)c32)cc1 (centres undefined)	-55.2% (active)
O=C(N/N=C/c1ccc(B(O)O)s1)c1[nH]c2ccc(Br)cc2c1-c1ccccc1	-96.2% (active)
CCN1C(=O)N(CC)C2NNC(Sc3c(C(=O)O)c4ccccc4n(CC(C)C)c3=O)=NC21 (centres undefined)	48.1% (inactive)
COc1ccc(/C=C/c2nc3ccccc3c(=O)n2CC(=O)Nc2ccccc2)cc1	61.1% (inactive)
COc1ccc2[nH]c(=O)c(CSc3ccccc3Nc3nccc(-c4ccc5c(c4)OCO5)n3)cc2c1	99.4% (inactive)
Cc1ccc(Cl)cc1NC(=O)N/C(N)=N/c1nc2ccccc2s1	15.6% (inactive)
COc1ccc(OC)c(Cn2cc(C#N)c(N)c2C(=O)c2ccc(Br)cc2)c1	42.6% (inactive)
Cc1ccc(-c2cc(-c3ccccc3)[nH]c(=O)c2C#N)cc1	106% (inactive)
Cc1ccc(C(C(=O)NC2CCCCC2)N(Cc2ccccc2Cl)C(=O)c2ccc(CN3CCOCC3)o2)o1 (centres undefined)	109% (inactive)
